# “And” between values parts separate entries of the source, which are not always exact repeats. Equal entries are not always repeated. Out of some 5,500 compounds screened, about 2,000 (36%) were called active. Not shown: some 18% with an inconclusive outcome. The list shows a part of the results. Values without a mark were called inactive. Cut-off read from the data, not from the text of the source: active = normalized growth mostly below about 0.91 (no sharp cut-off); inconclusive = no clear call, values can overlap the other calls; inactive = mostly above about 0.92.
# Experiment: chemical genetic growth profiling, strain panel (AID 1159580);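 note: tested at 20 µM; growth read once vehicle control cultures reached saturation at 30 °C; 1 = growth at the plate median or of vehicle wells; lower values mean less growth of the strain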
# Conditions: growth OD
structure (smiles),measurement,setting,value
Nc1c2c(nc3ccccc13)CCCC2,normalized growth,"S. cerevisiae deletion strains, locus YKL068W, hits give low values",1.01
same,normalized growth,"S. cerevisiae deletion strains, locus YKL085W, strain MDH1 (second series), hits give low values",1.01
same,normalized growth,"S. cerevisiae deletion strains, locus YKL085W, strain MDH1, hits give low values",1.01
same,normalized growth,"S. cerevisiae deletion strains, locus YKL160W, strain elf1, hits give low values",1.01
same,normalized growth,"S. cerevisiae deletion strains, locus YKL190W, strain CNB1, hits give low values",1.02
same,normalized growth,"S. cerevisiae deletion strains, locus YKR001C, strain vps1, hits give low values",0.998
same,normalized growth,"S. cerevisiae deletion strains, locus YKR026C, strain gcn3, hits give low values",0.986
same,normalized growth,"S. cerevisiae deletion strains, locus YKR091W, strain srl3, hits give low values",0.994
same,normalized growth,"S. cerevisiae deletion strains, locus YLL001W, strain dnm1, hits give low values",0.989
same,normalized growth,"S. cerevisiae deletion strains, locus YLL026W, hits give low values",0.99
same,normalized growth,"S. cerevisiae deletion strains, locus YLL041C, strain sdh2, hits give low values",0.982
same,normalized growth,"S. cerevisiae deletion strains, locus YLR027C, strain aat2, hits give low values",0.984
same,normalized growth,"S. cerevisiae deletion strains, locus YLR039C, strain RIC1, hits give low values",1.09
same,normalized growth,"S. cerevisiae deletion strains, locus YLR058C, strain SHM2, hits give low values",1.02
same,normalized growth,"S. cerevisiae deletion strains, locus YLR102C, strain apc9, hits give low values",1.01
same,normalized growth,"S. cerevisiae deletion strains, locus YLR113W, strain HOG1, hits give low values",1.02
same,normalized growth,"S. cerevisiae deletion strains, locus YLR221C, strain rsa3, hits give low values",0.963
same,normalized growth,"S. cerevisiae deletion strains, locus YLR258W, strain gsy2, hits give low values",1
same,normalized growth,"S. cerevisiae deletion strains, locus YLR262C, strain YPT6 (second series), hits give low values",1.01
same,normalized growth,"S. cerevisiae deletion strains, locus YLR262C, strain YPT6, hits give low values",1.1
same,normalized growth,"S. cerevisiae deletion strains, locus YLR268W, strain sec22, hits give low values",1.01
same,normalized growth,"S. cerevisiae deletion strains, locus YLR320W, strain mms22, hits give low values",0.947
same,normalized growth,"S. cerevisiae deletion strains, locus YLR330W, strain CHS5, hits give low values",1.01
same,normalized growth,"S. cerevisiae deletion strains, locus YLR342W, strain FKS1 (second series), hits give low values",1
same,normalized growth,"S. cerevisiae deletion strains, locus YLR342W, strain FKS1, hits give low values",0.999
same,normalized growth,"S. cerevisiae deletion strains, locus YLR357W, strain rsc2, hits give low values",0.994
same,normalized growth,"S. cerevisiae deletion strains, locus YLR370C, strain arc18, hits give low values",1.01
same,normalized growth,"S. cerevisiae deletion strains, locus YLR371W, strain rom2, hits give low values",1.03
same,normalized growth,"S. cerevisiae deletion strains, locus YLR384C, strain iki3, hits give low values",0.99
same,normalized growth,"S. cerevisiae deletion strains, locus YLR418C, strain cdc73, hits give low values",1.03
same,normalized growth,"S. cerevisiae deletion strains, locus YML016C, strain PPZ1, hits give low values",1.01
same,normalized growth,"S. cerevisiae deletion strains, locus YML032C, strain rad52, hits give low values",1.01
same,normalized growth,"S. cerevisiae deletion strains, locus YML120C, strain ndi1, hits give low values",1
same,normalized growth,"S. cerevisiae deletion strains, locus YML124C, strain tub3, hits give low values",1.02
same,normalized growth,"S. cerevisiae deletion strains, locus YMR058W, strain fet3, hits give low values",0.979
same,normalized growth,"S. cerevisiae deletion strains, locus YMR078C, strain ctf18, hits give low values",1.02
same,normalized growth,"S. cerevisiae deletion strains, locus YMR125W, strain sto1, hits give low values",1.01
same,normalized growth,"S. cerevisiae deletion strains, locus YMR129W, hits give low values",0.99
same,normalized growth,"S. cerevisiae deletion strains, locus YMR205C, strain PFK2, hits give low values",1.01
same,normalized growth,"S. cerevisiae deletion strains, locus YMR223W, strain ubp8, hits give low values",1.01
same,normalized growth,"S. cerevisiae deletion strains, locus YMR231W, strain pep5, hits give low values",0.976
same,normalized growth,"S. cerevisiae deletion strains, locus YMR263W, strain SAP30, hits give low values",1.01
same,normalized growth,"S. cerevisiae deletion strains, locus YMR307W, strain GAS1, hits give low values",0.999
same,normalized growth,"S. cerevisiae deletion strains, locus YNL067W, strain RPL9B, hits give low values",0.998
same,normalized growth,"S. cerevisiae deletion strains, locus YNL071W, strain lat1, hits give low values",1
same,normalized growth,"S. cerevisiae deletion strains, locus YNL128W, strain TEP1, hits give low values",1.01
same,normalized growth,"S. cerevisiae deletion strains, locus YNL153C, strain GIM3, hits give low values",0.994
same,normalized growth,"S. cerevisiae deletion strains, locus YNL175C, strain NOP13, hits give low values",0.99
same,normalized growth,"S. cerevisiae deletion strains, locus YNL183C, strain NPR1, hits give low values",0.954
same,normalized growth,"S. cerevisiae deletion strains, locus YNL197C, strain WHI3, hits give low values",1.01
same,normalized growth,"S. cerevisiae deletion strains, locus YNL209W, strain ssb2, hits give low values",1.01
same,normalized growth,"S. cerevisiae deletion strains, locus YNL224C, strain SQS1, hits give low values",0.995
same,normalized growth,"S. cerevisiae deletion strains, locus YNL233W, strain BNI4, hits give low values",0.999
same,normalized growth,"S. cerevisiae deletion strains, locus YNL248C, strain rpa49, hits give low values",0.84 (active)
same,normalized growth,"S. cerevisiae deletion strains, locus YNL250W, strain rad50, hits give low values",1.03
same,normalized growth,"S. cerevisiae deletion strains, locus YNL271C, strain bni1, hits give low values",1.02
same,normalized growth,"S. cerevisiae deletion strains, locus YNL298W, strain CLA4, hits give low values",1.02
same,normalized growth,"S. cerevisiae deletion strains, locus YNL307C, strain MCK1, hits give low values",1.02
same,normalized growth,"S. cerevisiae deletion strains, locus YNL322C, strain KRE1 (second series), hits give low values",1.01
same,normalized growth,"S. cerevisiae deletion strains, locus YNL322C, strain KRE1, hits give low values",1.01
same,normalized growth,"S. cerevisiae deletion strains, locus YNR049C, strain mso1, hits give low values",0.975
same,normalized growth,"S. cerevisiae deletion strains, locus YNR052C, strain pop2, hits give low values",1
same,normalized growth,"S. cerevisiae deletion strains, locus YOL006C, strain TOP1, hits give low values",1.05
same,normalized growth,"S. cerevisiae deletion strains, locus YOL012C, strain htz1",0.82
same,normalized growth,"S. cerevisiae deletion strains, locus YOL147C, strain pex11, hits give low values",1.01
same,normalized growth,"S. cerevisiae deletion strains, locus YOR001W, strain rrp6, hits give low values",0.925
same,normalized growth,"S. cerevisiae deletion strains, locus YOR061W, strain CKA2, hits give low values",1.02
same,normalized growth,"S. cerevisiae deletion strains, locus YOR069W, strain VPS5, hits give low values",1.01
same,normalized growth,"S. cerevisiae deletion strains, locus YOR070C, strain gyp1, hits give low values",0.975
same,normalized growth,"S. cerevisiae deletion strains, locus YOR080W, strain dia2, hits give low values",0.969
same,normalized growth,"S. cerevisiae deletion strains, locus YOR083W, strain WHI5 (second series), hits give low values",0.962
same,normalized growth,"S. cerevisiae deletion strains, locus YOR083W, strain WHI5, hits give low values",0.994
same,normalized growth,"S. cerevisiae deletion strains, locus YOR106W, strain vam3, hits give low values",0.997
same,normalized growth,"S. cerevisiae deletion strains, locus YOR136W, strain idh2, hits give low values",1.02
same,normalized growth,"S. cerevisiae deletion strains, locus YOR144C, strain elg1, hits give low values",1.02
same,normalized growth,"S. cerevisiae deletion strains, locus YOR184W, strain ser1, hits give low values",1.04
same,normalized growth,"S. cerevisiae deletion strains, locus YOR231W, strain MKK1, hits give low values",0.985
same,normalized growth,"S. cerevisiae deletion strains, locus YOR265W, strain rbl2, hits give low values",0.99
same,normalized growth,"S. cerevisiae deletion strains, locus YOR270C, strain vph1, hits give low values",0.888
same,normalized growth,"S. cerevisiae deletion strains, locus YOR290C, strain snf2, hits give low values",0.971
same,normalized growth,"S. cerevisiae deletion strains, locus YOR316C, strain cot1, hits give low values",1.02
same,normalized growth,"S. cerevisiae deletion strains, locus YPL051W, strain arl3, hits give low values",0.951
same,normalized growth,"S. cerevisiae deletion strains, locus YPL055C, strain LGE1, hits give low values",1.02 and 0.992
same,normalized growth,"S. cerevisiae deletion strains, locus YPL078C, strain atp4, hits give low values",1.02
same,normalized growth,"S. cerevisiae deletion strains, locus YPL106C, strain sse1, hits give low values",0.982
same,normalized growth,"S. cerevisiae deletion strains, locus YPL240C, strain hsp82, hits give low values",0.987
same,normalized growth,"S. cerevisiae deletion strains, locus YPL241C, strain CIN2, hits give low values",1.01
same,normalized growth,"S. cerevisiae deletion strains, locus YPL256C, strain CLN2, hits give low values",0.995
same,normalized growth,"S. cerevisiae deletion strains, locus YPR119W, strain clb2, hits give low values",1.01
same,normalized growth,"S. cerevisiae deletion strains, locus YPR141C, strain kar3, hits give low values",1.01
same,normalized growth,"S. cerevisiae deletion strains, locus YPR163C, strain tif3, hits give low values",1.01
same,normalized growth,"S. cerevisiae deletion strains, locus YPR167C, strain met16, hits give low values",1.02
same,normalized growth,"S. cerevisiae deletion strains, strain wtn01, hits give low values",1.02
same,normalized growth,"S. cerevisiae strains, strain wild type, hits give low values",1.02

# — PubChem BioAssay AID1159580 (chemical genetic matrix, 2015)
